# Screening results deposited in PubChem BioAssay by National Center for Advancing Translational Sciences (NCATS).
# TGFb SMAD3 inh – inhibitors of TGF-b signaling | AID 588855 | 410,000 compounds, 1.2% hits | HepG2 CAGA-GFP TGF-b/SMAD3 reporter, GFP fluorescence, 18 h; TGF-beta stimulated, 500 pg/mL final | Potency, µM (series often up to 46.1 µM), for the others: top-dose activity, negative = inhibition, hits mostly inhibitors; note: potency is the fitted concentration of half-maximal effect; % is set by controls: 0 for no effect and ±100 for the full control effect; nearly all actives have a fitted effect of over 65% in size
#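 GFP signal (ex488/em500-530) from TGF-beta-stimulated HEPG2 CAGA-GFP cells, 500 pg/mL final, 18 h at 37 degrees C in DMEM plus 1% FBS, normalized to unstimulated and DMSO-stimulated controls.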
# HepG2 tox – counter-screen for TGF-b inhibitors: cytotoxicity in HepG2 cells | HepG2 CAGA-GFP viability, ATP luminescence, 18 h | Potency, µM (highest dose often 46.1 µM), for inactives: top-dose activity change, negative = cytotoxicity, actives largely listed as cytotoxic | 410,000 compounds, 0.76% hits | AID 588856; note: potency is the fitted concentration of half-maximal effect
#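 CellTiter-Glo luminescence gave cytotoxicity after 18 hours at 37 degrees C. The cells were HepG2 CAGA-GFP in 1% FBS DMEM, stimulated with 500 pg/mL TGF-beta after compound addition. %Activity was normalised to no-cell wells (complete cell-killing) and DMSO (no toxicity), and curves were fitted and classified.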
# ATXN viability – cell viability loss in ATXN counter-screen; S2 cells (HEK-293 line with an ATXN2-luciferase reporter) viability, CellTiter-Fluor protease fluorescence, 24 h; Potency, µM (doses to about 56.7 µM), usual class: cytotoxic; 400,000 compounds, 0.49% hits; AID 651635; note: potency is the fitted concentration of half-maximal effect; nearly all actives have a fitted effect of over 40% in size
# DRD3 antagonist – blocks the human D3 dopamine receptor; P35462; D3R cells, DiscoveRx beta-arrestin luminescence, antagonist mode; active compounds read low; max response, negative = inhibition, %; 360,000 compounds, 2.5% hits; AID 652054; in the data active = max response below about -50%; inconclusive = no clear call, values can overlap the other calls; note: % is set by controls: 0 for no effect and ±100 for the full control effect
# Target sequence (P35462 whole entry, looked up): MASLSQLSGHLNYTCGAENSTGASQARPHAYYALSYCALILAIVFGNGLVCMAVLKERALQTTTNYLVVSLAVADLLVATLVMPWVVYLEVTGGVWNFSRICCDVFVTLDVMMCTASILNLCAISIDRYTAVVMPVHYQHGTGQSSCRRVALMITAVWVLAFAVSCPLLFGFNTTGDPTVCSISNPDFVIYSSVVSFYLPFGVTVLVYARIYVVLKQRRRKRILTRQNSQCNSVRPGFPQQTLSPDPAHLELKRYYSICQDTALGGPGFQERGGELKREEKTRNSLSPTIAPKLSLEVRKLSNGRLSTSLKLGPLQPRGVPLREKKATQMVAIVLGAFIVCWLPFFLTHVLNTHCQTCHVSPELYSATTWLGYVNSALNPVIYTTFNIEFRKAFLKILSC
#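 Cells plated overnight at 1500 cells/well, then exposed to library compounds with dopamine controls for 90 minutes at 37 degrees C. DiscoveRx reagent added for 30–60 minutes at room temperature; luminescence read, quantitative HTS format.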
# D3 ag – D3 dopamine receptor (human) agonism. D3R DiscoveRx beta-arrestin cells, luminescence, 90 min. max activation, %. AID 652048. P35462. 410,000 compounds, 0.58% hits; in the data active = max activation above about 30%; note: 0% is about no effect
#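 Agonist mode: compounds and dopamine controls were applied to plated cells for 90 min at 37 degrees C after an overnight attachment at 1500 cells/well. Luminescent read-out followed 30 - 60 minutes at room temperature with DiscoveRx detection reagent.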
# ATXN2 expr inh – ATXN2 expression inhibition; HEK-293 ATXN2-luciferase reporter, luminescence, 24 h; Potency, µM (titrated, usually from 57 µM), inactives show at the highest dose activity change, negative = inhibition, most hits filed as inhibitors; 360,000 compounds, 0.72% hits; AID 1745845; note: potency is the fitted concentration of half-maximal effect; % is set by controls: 0 for no effect and ±100 for the full control effect; nearly all actives have a fitted effect of over 55% in size
#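 ATXN2-luciferase reporter cells (luciferase flanked by upstream and downstream ATXN2 gene portions) were treated 24 h at 37 °C with compounds at up to 57 uM. SteadyGlo luminescence gave expression; GF-AFC fluorescence gave viability.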
# The depositor's hits bear a star; i = inactive; u = inconclusive; x = no result given; [ ] = another dose, or the depositor's remark. This is a sample that favours compounds with a hit; in the whole collection about 4.7% have one here. Unless noted, calls come from the whole dose curve; as a rule, active = well fitted curve in the direction sought with a large enough effect; inconclusive = small, poorly fitted or top-dose-only effect, or another doubt; inactive = no such curve, though single readings can be large; an effect the other way counts as inactive or inconclusive.
SMILES,TGFb SMAD3 inh,HepG2 tox,ATXN viability,DRD3 antagonist,D3 ag,ATXN2 expr inh
COc1ccc(OC)c(NC(=O)c2cc(-c3ccc(Cl)s3)nc3ccccc23)c1,6%,3%,i,x,-9,3%
COc1ccc(C)cc1NC(C)C(=O)c1c[nH]c2ccccc12 (stereo unspecified),0%,-10%,x,x,x,x
COc1ccc(CNC(=O)c2cnn(-c3ncc4c(n3)-c3ccccc3CC4)c2C)cc1OC,x,x,i,x,x,x
O=C(O)CCNc1cc(N2CCN(C(=O)c3ccco3)CC2)c2noc3c2c1C(=O)c1ccccc1-3,-11%,-3%,u,-26,-16,-17%
CC(C)Oc1ccc(F)cc1-c1cc(C(=O)NCc2cc(C(F)(F)F)cc(C(F)(F)F)c2)[nH]n1,11µM*,-34%,u,8,6,0%
CN(C)CCCN(C(=O)c1ccc(Cl)s1)c1nc2cc3c(cc2s1)OCO3,u,-95%,28µM*,-11,-9,u
Cc1cc(C)cc(-n2c(SCC(=O)N3CCCCCC3)nc3c([nH]c4ccccc43)c2=O)c1,31%,-1%,i,x,-2,1%
N#CC1(c2cccc(C(=O)Nc3cc(Oc4ccc5nc(NC(=O)C6CC6)sc5n4)ccc3F)c2Cl)CC1,x,x,x,x,x,-10%
C=CCn1c(SCC(=O)c2cc(C)n(C(C)COC)c2C)nc2sc(C)c(C)c2c1=O (stereo unspecified),u,10%,i,20,60*,1%
COCc1c(C(=O)N2CCN(C)CC2)cnn1-c1ncc2c(n1)-c1ccccc1CCC2,x,x,i,x,x,x
OCCNc1nc2ccccc2nc1NCCO,5%,-31%,i,10,5,0%
Cc1cc(/C=N/n2c(COc3ccccc3)nc3ccccc3c2=O)c(O)c([N+](=O)[O-])c1,16µM*,-19%,u,u,-12,u
CC(=O)Nc1ccc(C(=O)OCc2ccc(Cl)cc2)cc1,u,-18%,i,-27,-1,3%
CC1=NN(c2nc(-c3ccccc3)cs2)C(=O)C1,3%,-23%,i,-21,-3,-8%
Cc1ccc(C(=O)CN2/C(=C(\O)c3ccccc3)C(=O)c3ccccc3S2(=O)=O)c(C)c1,-2%,-37%,i,-50*,-4,-14%
CCc1nc2ccc(C(=O)N3CCCCC3)cn2c1N(CCC(C)C)CCN(C)C,31%,-2%,i,-11,53*,1%
COc1ccc(Cl)cc1NC(=O)N1CCN(C2CCCCC2)CC1,-13%,-1%,i,-57*,-44,-5%
Cc1cc(Cl)cc(Cl)c1OCCOc1cccc2cccnc12,11µM*,-49%,i,0,-1,-7%
CCOc1ccc(NC(=O)CCCc2nc(-c3cccc(OC)c3)no2)cc1,u,-23%,i,x,-12,-11%
C(=C\c1ccnc2ccccc12)/c1ccc(N(Cc2ccccc2)Cc2ccccc2)cc1,12%,-5%,x,x,x,x
CCN(Cc1ccccc1)Cc1ccc(OCc2ccccc2)cc1,-16%,-20%,i,-84*,-6,x
N#C/C(=C(/O)COC(=O)c1ccc2c(c1)OCCO2)c1nc2ccccc2[nH]1,-6%,16µM*,u,-62*,-2,9%
Nc1nc(Sc2ccc([N+](=O)[O-])c3nonc23)c2[nH]cnc2n1,u,-50%,x,-60*,-11,14µM*
Cc1nc(SCC(=O)NCc2ccco2)c2c3c(sc2n1)CCCC3,-10%,-43%,i,13,2,-26%
CCC(C(=O)Nc1c(C)cccc1C)n1c(-c2ccc(-c3ccccc3)cc2)nc2ccccc21 (stereo unspecified),x,x,x,-25,71*,x
SMILES,TGFb SMAD3 inh,HepG2 tox,ATXN viability,DRD3 antagonist,D3 ag,ATXN2 expr inh
Cc1ccc(C(c2nnnn2Cc2cccs2)N2CCN(C(=O)c3ccco3)CC2)cc1 (stereo unspecified),-11%,-20%,i,-52*,-5,-10%
CCC(CC)C(=O)N(C)c1c(C)nc2c(OCc3cccc(Cl)c3)cccn12,-10%,-18%,i,-62*,-3,u
COc1ccccc1C1CN(Cc2cccc(O)c2)Cc2ccccc2O1 (stereo unspecified),x,x,i,x,x,x
O=C(O)c1ccc(N/N=C/C=C/c2ccc([N+](=O)[O-])o2)cc1,27%,-1%,u,-53*,-12,-15%
Cc1cc(C)nc(S[C@H]2C[C@@H](C(=O)N3CCN(c4ccccc4F)CC3)N(Cc3ccccc3F)C2)n1,x,x,i,x,x,x
O=C(CCCOc1ccc(Cl)cc1)N1CCCCC1,-11%,-20%,i,-20,-23,38%
C=CCNC(=O)c1cnn2c1NC(=C)C=C2C,0%,-1%,x,x,x,x
COc1cc(-c2ccc(Cl)cn2)cc2c1OCCN(C(=O)c1ccccc1-n1cccn1)C2,x,x,i,x,x,x
C=C1CC[C@H](O)C/C1=C\C=C1/CCC[C@]2(C)[C@@H]([C@H](C)CCCC(C)C)CC[C@@H]12,x,x,x,x,6,x
CN(C)CCC1Sc2ccccc2Oc2ccccc21 (stereo unspecified),-1%,-50%,i,-64*,0,-15%
C/C(=N\NC(=O)CN1CCN(S(=O)(=O)c2ccc(C)cc2)CC1)c1cccnc1,0%,2%,i,-52*,-17,-8%
COc1ccc(-c2cc(C(=O)NCc3ccc(F)cc3)c3c(-c4ccc(F)cc4)[nH]nc3n2)cc1OC,u,-52%,i,x,1,-14%
CCN(C(=O)COC(=O)c1cnccn1)c1cccc2ccccc12,14%,1%,i,1,3,5%
CCOCCCN1C(=O)c2[nH]nc(-c3ccccc3O)c2C1c1ccc(CC)cc1 (stereo unspecified),u,18µM*,u,x,-7,0%
S=c1[nH]nc(Cc2c[nH]c3ccccc23)o1,-20%,-5%,i,-10,-2,-8%
CC(=O)c1ccc(OCC(O)CN2CCN(c3ccccn3)CC2)cc1 (stereo unspecified),1%,5%,i,-55*,56*,2%
